According to PubChem BioAssay (NCATS):
Records with an inconclusive call do not appear. A call without a number means that no potency is given here. Unmarked numbers belong to inactive results. Activity calls are given as the source filed them. The call rests on the fitted dose curve; in most records, active means well fitted curve in the direction sought with a large enough effect; inconclusive means small, poorly fitted or top-dose-only effect, or another doubt; inactive means no such curve, though single readings can be large; an effect the other way counts as inactive or inconclusive.

Tests used:
[1] = molecular target: Rap guanine nucleotide exchange factor 3 (Homo sapiens) (UniProt O95398); test: Confirmatory qHTS for antagonist of cAMP-regulated guanine nucleotide exchange factor 3 (EPAC1) (AID 1645880); further: nearly all actives have a fitted effect of over 55% in size; further: potency means the concentration at half of the fitted maximal effect
Rap guanine nucleotide exchange factor 3 (Homo sapiens), sequence (O95398 whole entry, looked up): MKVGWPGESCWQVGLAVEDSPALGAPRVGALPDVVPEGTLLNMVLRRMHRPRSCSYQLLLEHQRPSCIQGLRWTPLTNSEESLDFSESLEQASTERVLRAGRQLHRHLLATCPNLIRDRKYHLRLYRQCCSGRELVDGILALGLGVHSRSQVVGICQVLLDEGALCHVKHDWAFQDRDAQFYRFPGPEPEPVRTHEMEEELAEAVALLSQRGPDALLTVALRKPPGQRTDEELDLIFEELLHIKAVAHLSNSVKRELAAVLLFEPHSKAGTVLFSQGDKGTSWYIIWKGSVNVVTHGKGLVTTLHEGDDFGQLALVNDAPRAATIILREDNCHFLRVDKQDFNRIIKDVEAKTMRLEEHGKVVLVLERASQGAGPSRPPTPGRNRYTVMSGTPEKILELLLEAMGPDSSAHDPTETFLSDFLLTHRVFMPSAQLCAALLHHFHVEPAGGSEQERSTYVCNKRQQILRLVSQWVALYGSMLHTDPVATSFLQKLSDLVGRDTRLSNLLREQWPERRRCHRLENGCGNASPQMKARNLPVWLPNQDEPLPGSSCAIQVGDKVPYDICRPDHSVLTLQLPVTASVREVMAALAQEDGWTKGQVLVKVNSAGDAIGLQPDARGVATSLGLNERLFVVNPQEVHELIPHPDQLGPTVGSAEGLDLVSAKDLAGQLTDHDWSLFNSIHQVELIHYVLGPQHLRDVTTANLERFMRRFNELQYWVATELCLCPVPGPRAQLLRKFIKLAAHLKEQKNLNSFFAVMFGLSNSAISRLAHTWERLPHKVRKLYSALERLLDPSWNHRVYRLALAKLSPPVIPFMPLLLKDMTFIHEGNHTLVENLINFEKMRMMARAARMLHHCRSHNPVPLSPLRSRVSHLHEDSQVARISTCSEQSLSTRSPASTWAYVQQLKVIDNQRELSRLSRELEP
Outline: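 Nucleotide exchange uses 100 nM EPAC1, 250 nM RAP1B-BODIPY-GDP and 50 uM GDP, with compounds in a concentration-titration series. After 5 min at room temperature, fluorescence (480 nm ex/540 nm em) is read every 5 min for 30 min. Data are normalized to control ATA and DMSO.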

[2] = molecular target: Rap guanine nucleotide exchange factor 3 (Homo sapiens) (UniProt O95398); test: Confirmatory qHTS for agonist of cAMP-regulated guanine nucleotide exchange factor 3 (EPAC1) (AID 1645881); further: nearly all actives have a fitted effect of over 75% in size; further: potency means the concentration at half of the fitted maximal effect;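 on activation: EPAC1 catalysed release of BODIPY-GDP from Rap1B seen as fluorescence loss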
[3] = molecular target: Rap guanine nucleotide exchange factor 4 (Homo sapiens) (UniProt Q8WZA2); test: Confirmatory qHTS for agonist of cAMP-regulated guanine nucleotide exchange factor 4 (EPAC2) (AID 1645884);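 further: nucleotide exchange releases bodipy-GDP from Rap1 and this lowers its fluorescence; nearly all actives have a fitted effect of over 65% in size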
Rap guanine nucleotide exchange factor 4 (Homo sapiens), sequence (Q8WZA2 whole entry, looked up): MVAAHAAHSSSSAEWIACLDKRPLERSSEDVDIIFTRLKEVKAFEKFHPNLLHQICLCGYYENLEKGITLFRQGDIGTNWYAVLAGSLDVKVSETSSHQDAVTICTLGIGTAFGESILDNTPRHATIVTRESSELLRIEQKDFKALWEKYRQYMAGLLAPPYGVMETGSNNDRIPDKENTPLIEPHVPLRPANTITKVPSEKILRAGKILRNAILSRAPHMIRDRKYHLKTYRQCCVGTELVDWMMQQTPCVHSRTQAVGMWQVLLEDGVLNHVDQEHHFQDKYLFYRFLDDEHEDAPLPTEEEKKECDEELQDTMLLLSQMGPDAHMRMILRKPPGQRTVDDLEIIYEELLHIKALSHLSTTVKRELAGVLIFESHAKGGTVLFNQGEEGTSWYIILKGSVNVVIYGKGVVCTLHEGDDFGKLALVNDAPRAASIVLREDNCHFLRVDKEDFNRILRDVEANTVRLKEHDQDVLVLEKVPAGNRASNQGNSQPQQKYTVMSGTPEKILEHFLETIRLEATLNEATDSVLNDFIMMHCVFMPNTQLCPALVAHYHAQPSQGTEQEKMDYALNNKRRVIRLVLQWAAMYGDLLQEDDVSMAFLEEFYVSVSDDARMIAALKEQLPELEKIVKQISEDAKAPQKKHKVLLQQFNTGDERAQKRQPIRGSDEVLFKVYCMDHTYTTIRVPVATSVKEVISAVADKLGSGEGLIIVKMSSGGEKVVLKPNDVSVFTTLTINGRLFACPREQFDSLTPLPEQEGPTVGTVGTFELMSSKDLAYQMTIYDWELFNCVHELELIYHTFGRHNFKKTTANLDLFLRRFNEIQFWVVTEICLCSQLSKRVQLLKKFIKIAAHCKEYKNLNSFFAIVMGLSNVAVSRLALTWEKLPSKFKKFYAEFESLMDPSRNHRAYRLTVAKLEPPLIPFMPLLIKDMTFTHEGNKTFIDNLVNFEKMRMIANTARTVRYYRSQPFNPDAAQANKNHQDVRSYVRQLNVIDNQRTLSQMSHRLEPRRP

[4] = molecular target: Rap guanine nucleotide exchange factor 4 (Homo sapiens) (UniProt Q8WZA2); test: Confirmatory qHTS for antagonist of cAMP-regulated guanine nucleotide exchange factor 4 (EPAC2) (AID 1645885); further: nearly all actives have a fitted effect of over 25% in size; further: potency means the concentration at half of the fitted maximal effect
[5] = molecular target: Rap guanine nucleotide exchange factor 3 (Homo sapiens) (UniProt O95398); test: Counterscreen qHTS for antagonist of cAMP-regulated guanine nucleotide exchange factor 3 (EPAC1) (AID 1645888);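 further: fluorescence loss as bound BODIPY-GDP is released from Rap1B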
Outline: (§1)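 Rap1B-BODIPY-GDP 250 nM + GDP 50 uM; cpds 7-pt, final 9.74 nM–152 uM (activator mode) or from 7.32 nM upwards (inhibitor mode); RT; FI 480/540 nm at 5 and 30 min, then ± cAMP, reread.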

[6] = molecular target: Rap guanine nucleotide exchange factor 3 (Homo sapiens) (UniProt O95398); test: Counterscreen qHTS for agonist of cAMP-regulated guanine nucleotide exchange factor 3 (EPAC1) (AID 1645889); further: nearly all actives have a fitted effect of over 40% in size; further: potency means the concentration at half of the fitted maximal effect
Outline: as §1

SMILES	Potency [1]	Potency [2]	Potency [3]	Potency [4]	Potency [5]	Potency [6]	outcome [4]	activation [3]	activity change, negative = inhibition [5]	activation [6]
CC(=O)N1CCc2cc(CNC(=O)c3ccccc3Br)ccc21	inactive	inactive	inactive	inactive	inactive	inactive	–	–	–	–
CCSc1nc2ccccc2c(OCc2ccccc2Cl)c1C(=O)OC	inactive	inactive	inactive	inactive	inactive	inactive	–	–	–	–
CCc1ccc2oc(C(=O)Nc3ccccc3OC)cc(=O)c2c1	inactive	inactive	inactive	–	inactive	inactive	inactive [at 12.7 µM]	–	–	–
COc1cc2cncc(Cc3ccc(Cl)cc3)c2cc1OC	inactive	inactive	inactive	inactive	inactive	inactive	–	–	–	–
COc1ccc(C(=O)NCCONC(=O)c2ccc(OC)cc2)cc1	inactive	inactive	inactive	inactive	inactive	inactive	–	–	–	–
Cc1cc2c(c(=O)o1)C(c1ccc([N+](=O)[O-])o1)C(C#N)=C(N)O2 (stereo not drawn)	inactive	inactive	inactive	inactive	inactive	inactive	–	–	–	–
Cc1ccc(OCC(=O)Nc2ccccc2N2CCCC2)c(C)c1	inactive	inactive	inactive	inactive	inactive	inactive	–	–	–	–
COc1ccc(C2=CC(=O)C[C@H](COCc3ccccc3)N(C(=O)OC(C)(C)C)O2)cc1	inactive	inactive	inactive	inactive	inactive	inactive	–	–	–	–
Cc1ccc2nc(-c3ccc(Cl)cc3)c(Cc3ccccc3C(F)(F)F)n2c1	inactive	inactive	–	inactive	–	–	–	10.6% [at 17.1 µM, percent relative to cAMP agonist control]	0.28% [at 30.8 µM]	-0.77% [at 30.8 µM]
CC(OC(=O)CNC(=O)COc1ccccc1)C(=O)N(C)Cc1ccccc1 (stereo not drawn)	inactive	inactive	–	inactive	–	–	–	1.04% [at 17.1 µM, percent relative to cAMP agonist control]	-17.7% [at 30.8 µM]	-1.24% [at 30.8 µM]
O=C(Cc1ccccc1)O/N=C1\CCCc2ccccc21	inactive	inactive	inactive	inactive	inactive	inactive	–	–	–	–
CCCOc1c(OC)cccc1C1CC(=O)Nc2cc(OC)c(OC)c(OC)c21 (stereo not drawn)	inactive	inactive	inactive	inactive	inactive	inactive	–	–	–	–
CCOc1cc(C2C3=C(CC(C)(C)CC3=O)N(CCOC)C3=C2C(=O)CC(C)(C)C3)ccc1O	inactive	inactive	inactive	inactive	inactive	inactive	–	–	–	–
CC(=O)NC(c1ccc(C)cc1)c1cc(Cl)c2cccnc2c1O (stereo not drawn)	inactive	inactive	inactive	inactive	inactive	inactive	–	–	–	–
CC(=O)NC(CCS(C)(=O)=O)C(=O)Nc1cccc(C)c1C (stereo not drawn)	inactive	inactive	inactive	inactive	inactive	inactive	–	–	–	–
CC(Sc1nncn1C)C(=O)Nc1nnc(C(C)C)s1 (stereo not drawn)	inactive	inactive	inactive	inactive	inactive	inactive	–	–	–	–
COc1ncc(-c2c(-c3ccccc3OC)sc3ccccc23)cn1	inactive	inactive	–	inactive	–	–	–	-3.13% [at 17.1 µM, percent relative to cAMP agonist control]	-4.66% [at 30.8 µM]	15.7% [at 30.8 µM]
CCOC(=O)c1sc(N=NC2=C(O)CCCC2=O)c(C(=O)OCC)c1C	8.91 µM (active)	inactive	–	inactive	–	–	–	-2.58% [at 17.1 µM, percent relative to cAMP agonist control]	-17% [at 30.8 µM]	6.27% [at 30.8 µM]
O=C1CSC2(C(=O)N(Cc3cccc(C(F)(F)F)c3)c3ccccc32)N1c1ccc(F)c(F)c1 (stereo not drawn)	inactive	inactive	inactive	inactive	inactive	inactive	–	–	–	–
CCC(=O)N1CCc2cc(OC)c(OC)cc2C1COc1ccccc1OC (stereo not drawn)	inactive	inactive	inactive	inactive	inactive	–	–	–	–	4.46% [at 30.8 µM]
COc1ccccc1OCC(=O)Nc1cc(C(F)(F)F)ccc1-n1cncn1	inactive	inactive	–	inactive	–	–	–	2.73% [at 17.1 µM, percent relative to cAMP agonist control]	-12% [at 30.8 µM]	5.31% [at 30.8 µM]
COc1ccc(C(C)=O)cc1COc1ccc(F)cc1	inactive	inactive	–	inactive	–	–	–	4.69% [at 17.1 µM, percent relative to cAMP agonist control]	5.38% [at 30.8 µM]	4.32% [at 30.8 µM]

SMILES	Potency [1]	Potency [2]	Potency [3]	Potency [4]	Potency [5]	Potency [6]	outcome [4]	activation [3]	activity change, negative = inhibition [5]	activation [6]
O=C(O)CCc1ccc(-c2ccccc2)n1-c1cccc(Br)c1	inactive	inactive	inactive	–	inactive	inactive	inactive; activator; fitted 0.0054 uM [at 12.7 µM]	–	–	–
C=CCc1ccccc1Oc1cc(OC)nc(N)n1	inactive	inactive	–	inactive	–	–	–	-1.65% [at 17.1 µM, percent relative to cAMP agonist control]	-22.4% [at 30.8 µM]	-1.76% [at 30.8 µM]
COc1ccc(C(C#N)=Cc2cccc(OC)c2OC)cc1	inactive	inactive	inactive	16.9 µM (active)	inactive	inactive	–	–	–	–
CCc1nc2c(OCCOc3ccc(F)cc3)cccn2c1N(C)C(=O)c1ccc(OC)cc1	inactive	inactive	–	inactive	–	–	–	3.55% [at 17.1 µM, percent relative to cAMP agonist control]	-15.6% [at 30.8 µM]	11.5% [at 30.8 µM]
O=C1c2cc(O)c(O)cc2OC(c2ccc(O)c(O)c2)C1O (stereo not drawn)	42.6 µM (active)	inactive	inactive	inactive	inactive	inactive	–	–	–	–
CC1CC(C)CN(c2nc3c(c(=O)n(C)c(=O)n3C)n2CCSc2ncccn2)C1 (stereo not drawn)	inactive	inactive	–	inactive	–	–	–	0.98% [at 17.1 µM, percent relative to cAMP agonist control]	1.05% [at 30.8 µM]	6.66% [at 30.8 µM]
CCOc1ccc(-n2c(SCC(=O)Nc3ccccc3OC)nc3c(oc4ccccc43)c2=O)cc1	inactive	inactive	inactive	inactive	inactive	inactive	–	–	–	–
CC(Sc1ccc(Cl)cc1)C(=O)NNC(=O)c1csc(N2CCOCC2)n1 (stereo not drawn)	inactive	inactive	–	inactive	–	–	–	4.3% [at 17.1 µM, percent relative to cAMP agonist control]	-11.6% [at 30.8 µM]	30.8% [at 30.8 µM]
COc1ccc(N2CCN(C(=O)c3sc4nc(-c5ccc(F)cc5)cn4c3C)CC2)cc1	inactive	inactive	inactive	inactive	inactive	inactive	–	–	–	–
Cn1c(=O)c2nc(SCC(=O)Nc3ccc(Cl)c(Cl)c3)n(C)c2n(C)c1=O	inactive	inactive	inactive	–	inactive	inactive	inactive [at 12.7 µM]	–	–	–
CCCc1nc2ccccc2c(=O)n1/N=C/c1ccccc1O	37.9 µM (active)	inactive	inactive	inactive	inactive	inactive	–	–	–	–
Cc1cnc(C(=O)N(c2ccc(N3CCOCC3)cc2)C2C(=O)Nc3ccccc3N=C2c2ccc(F)cc2)cn1 (stereo not drawn)	inactive	inactive	inactive	inactive	inactive	inactive	–	–	–	–
CCN1C(=O)/C(=C/C=C2/SCCN2C)SC1=S	inactive	79.4 µM (active)	–	inactive	–	11.2 µM (active)	–	20% [at 17.1 µM, percent relative to cAMP agonist control]	0.532% [at 30.8 µM]	–
COc1cc(OC)nc(Oc2cc(/C=N/O)ccc2OC)n1	inactive	inactive	–	inactive	–	–	–	-0.415% [at 17.1 µM, percent relative to cAMP agonist control]	-10.5% [at 30.8 µM]	1.61% [at 30.8 µM]
CCc1ccc(S(=O)(=O)Nc2cc3c(cc2C)n(C)c(=O)n3C)cc1	inactive	inactive	–	inactive	–	–	–	6.63% [at 17.1 µM, percent relative to cAMP agonist control]	-10.1% [at 30.8 µM]	18.2% [at 30.8 µM]
O=C(O)c1ccc(N/N=C/c2ccc3c(c2)OCO3)cc1	inactive	inactive	inactive	33.8 µM (active)	inactive	inactive	–	–	–	–
Cc1c(OC(C)C(=O)NC(Cc2c[nH]c3ccc(O)cc23)C(=O)O)ccc2c1oc(=O)c1ccccc12 (stereo not drawn)	13.5 µM (active)	inactive	inactive	inactive	inactive	inactive	–	–	–	–
Cc1ccc(F)c(NC(=O)/C(C#N)=C(\O)c2ccc(C(C)(C)C)cc2)c1	8.91 µM (active)	inactive	–	inactive	–	–	–	-11.9% [at 17.1 µM, percent relative to cAMP agonist control]	8.44% [at 30.8 µM]	14.8% [at 30.8 µM]
COc1cc(C2c3c(oc4ccccc4c3=O)C(=O)N2c2nc(C)c(C)s2)ccc1O (stereo not drawn)	inactive	inactive	inactive	inactive	inactive	inactive	–	–	–	–
CC1S/C(=N/N=C2CCC(C(C)(C)C)CC2)NC1=O (stereo not drawn)	inactive	inactive	–	inactive	–	–	–	-7.78% [at 17.1 µM, percent relative to cAMP agonist control]	2.96% [at 30.8 µM]	18.6% [at 30.8 µM]
Cc1ccc(Cl)cc1NC(=O)c1ccccc1OCC(=O)Nc1ccc(Cl)cc1	inactive	inactive	–	inactive	–	–	–	0.829% [at 17.1 µM, percent relative to cAMP agonist control]	-9.99% [at 30.8 µM]	12.9% [at 30.8 µM]
